# Reference: PubChem BioAssay AID687001 (Broad Institute, 2013)
# Results with a measured potency or affinity are listed apart. Unmarked numbers belong to inactive results.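 The calls were made as follows: active = signal-lowering compounds whose fitted half-maximal concentration is at or below twice the top tested dose in every run; inconclusive = runs disagree, flat 30 to 70% inhibition, or poor curve fit; inactive = the rest.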
# Target: Protein S100-A4 (Homo sapiens) (UniProt P26447)
# Assay: S100A4-myosin IIA binding inhibitor potency, dose response, biochemical, fluorescence polarization, cherry-picked hits (AID 687001);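 also: 0% = DMSO neutral control wells and -100% = TFP positive control wells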
# Conditions: FP, S100A4/TAMRA-myosin IIA peptide binding; series mostly up to 11 µM; activity change, negative = inhibition: at the top concentration
# Protein S100-A4 (Homo sapiens), sequence (P26447 whole entry, looked up): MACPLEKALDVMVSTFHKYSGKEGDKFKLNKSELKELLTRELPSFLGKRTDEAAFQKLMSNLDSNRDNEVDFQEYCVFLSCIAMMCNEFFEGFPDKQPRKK
row,Structure (SMILES),"activity change, negative = inhibition"
1,CC(C)n1c(CNC(=O)c2ccccc2F)nnc1SCC(=O)c1ccc(F)cc1,28%
2,C[C@H](CO)N1C[C@H](C)[C@H](CN(C)Cc2ccncc2)Oc2c(NC(=O)C3CC3)cccc2C1=O,1.1%
3,CN(C)CCCN(C(=O)c1ccc(S(=O)(=O)N2CCCCCC2)cc1)c1nc2cc3c(cc2s1)OCO3,-0.688%
4,O=C(C[C@@H]1C[C@H]2c3cc(NS(=O)(=O)c4ccccc4)ccc3O[C@H]2[C@@H](CO)O1)N1CCOCC1,2.46%
5,COc1ccc(OCC(=O)N2CCCC2=O)c([N+](=O)[O-])c1,5.77%
6,CCOC(=O)c1cc(C)sc1/N=C/C1C(=O)CCCC1=O,1.94%
7,C[C@H](CO)N1C[C@H](C)[C@H](CN(C)Cc2ccccc2)Oc2c(NC(=O)CCCCCC(=O)Nc3ccccc3N)cccc2C1=O,10.4%
8,CCOC(=O)[C@]12CCCC=C1N(Cc1cccc3ccccc13)C(=O)[C@H](CC(=O)NCCCN1CCCC1=O)C2,-4.19%
9,CCOC(=O)C1CCCN(C(=O)c2cc(S(=O)(=O)N3CCCCCC3)ccc2OC)C1 (centres undefined),-5.58%
10,O=C(N[C@H]1CC[C@@H](CCNS(=O)(=O)Cc2ccccc2)O[C@H]1CO)c1ccccc1F,6.83%
11,C[C@@H]1CN([C@H](C)CO)S(=O)(=O)c2ccc(C3=CCCCC3)cc2O[C@@H]1CN(C)Cc1cncnc1,4.8%
12,COc1ccc(C2SCCN2S(=O)(=O)c2ccc(F)cc2)cc1OC (centres undefined),-4.85%
13,O=C(Nc1cccc(Cl)c1)N[C@H]1CC[C@H](CCNC(=O)C2CCCC2)O[C@H]1CO,-0.796%
14,CCOc1ccccc1N,0.398%
15,COc1ccccc1CN1CCNC(=O)C1CC(=O)NCCCN1CCOCC1 (centres undefined),-11.5%
16,Cc1ccc(S(=O)(=O)Nc2ccc3c(c2)nc(CCN2CCN(c4ccccn4)CC2)n3C)cc1,1.65%
17,C[C@@H]1CN([C@H](C)CO)C(=O)c2cccc(NC(=O)c3ccncc3)c2O[C@@H]1CN(C)C,-1.43% [at 10 µM]
18,CCn1cc(CNC(=O)C2CCC(=O)N(CCc3cccc(F)c3)C2)cn1 (centres undefined),-4.76%
19,COc1ccc(C#Cc2ccc([C@@H]3[C@@H](CO)N4CCCCN(C(=O)Nc5ccc(F)cc5)C[C@@H]34)cc2)cc1,31.6%
20,CCn1c(=O)c2ccccc2n2c(SCC(N)=O)nnc12,-7.44%
21,COc1c(Br)cc([N+](=O)[O-])c(OC)c1C(=O)NC(=O)Nc1c(Cl)cccc1Cl,-2.6%
22,O=C1CCc2cc(S(=O)(=O)N3CCCCC3)cc3c2N1CCC3,28.8%
23,C[C@@H]1CN([C@@H](C)CO)C(=O)c2cc(NC(=O)C3CC3)ccc2O[C@@H]1CN(C)Cc1ccc(Cl)c(Cl)c1,-3.49%
24,CCCCn1c(SCC(=O)NC2CCS(=O)(=O)C2)nc2ccccc2c1=O (centres undefined),15.2%
